Sampled rows, rich in hits. Any-hit rate of the full collection: about 5.5%.
CBFb RUNX1 block – inhibitors of human CBF-beta and RUNX1 interaction; AlphaScreen CBFb-His/RUNX1-biotin binding, biochemical; Potency, µM (titrated, usually from 59.8 µM), inactives show top-dose activity, negative = inhibition, hits mostly inhibitors; 230,000 tested, under 10 active; Q01196+Q13951; also: % of control where 0% means no effect
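Bead-based AlphaScreen assay; binding partners His-tagged CBF-beta and biotinylated RUNX1 at 30 nM each. Compound exposure 15 min after a 20-min protein preincubation; bead step 90 min; all steps at room temperature.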
CtBP-E1A inh – inhibitors of CtBP/E1A interaction; 340,000 compounds, 0.49% hits; activity change, % (test concentration not listed); AlphaScreen GST-E1A/His-CtBP binding, 1536-well; stronger effect = lower value; AID 651724; in the data active = activity change below about -65%; inconclusive = mostly about -30% to -63%; also: % is scaled to controls: 0 for no effect and ±100 for the full control effect
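Homogeneous bead-based format: GST-tagged E1A captured on glutathione donor beads, His-tagged CtBP on nickel acceptor beads; compounds precede bead addition by 2 h at 37 °C.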
Six1-Eya2 blk – blocks human Six1 binding to Eya2. Q15475+O00167. AlphaScreen GST-Six1/His-Eya2 binding, biochemical; stronger effect = lower value. activity change, % (test concentration not listed). 360,000 compounds, 0.56% hits; in the data active = activity change below about -65%; inconclusive = mostly about -30% to -63%; also: % is scaled to controls: 0 for no effect and ±100 for the full control effect
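Six1/Eya2 binding was read as AlphaScreen signal after compounds were pinned into GST-Six1 plus His-tagged Eya2 (5X stock 250/500 nM) in pH 8.0 Tris/NaCl/TCEP buffer, beads added, then incubated 1 h, 37 C, dark.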
RORg inh – blocks mouse ROR gamma transcriptional activity. P51450. Drosophila S2 Gal4-RORgamma UAS-luciferase reporter, 20 h. Potency, µM (series often up to 53.6 µM), for inactives: at the top dose activity change, negative = inhibition, actives largely listed as inhibitors. 310,000 compounds, 5.4% hits; also: potency is read from the fitted curve at half-maximal effect; % is scaled to controls: 0 for no effect and ±100 for the full control effect; nearly all actives have a fitted effect of over 60% in size
Target sequence (P51450 whole entry, looked up, the tested form may be a part): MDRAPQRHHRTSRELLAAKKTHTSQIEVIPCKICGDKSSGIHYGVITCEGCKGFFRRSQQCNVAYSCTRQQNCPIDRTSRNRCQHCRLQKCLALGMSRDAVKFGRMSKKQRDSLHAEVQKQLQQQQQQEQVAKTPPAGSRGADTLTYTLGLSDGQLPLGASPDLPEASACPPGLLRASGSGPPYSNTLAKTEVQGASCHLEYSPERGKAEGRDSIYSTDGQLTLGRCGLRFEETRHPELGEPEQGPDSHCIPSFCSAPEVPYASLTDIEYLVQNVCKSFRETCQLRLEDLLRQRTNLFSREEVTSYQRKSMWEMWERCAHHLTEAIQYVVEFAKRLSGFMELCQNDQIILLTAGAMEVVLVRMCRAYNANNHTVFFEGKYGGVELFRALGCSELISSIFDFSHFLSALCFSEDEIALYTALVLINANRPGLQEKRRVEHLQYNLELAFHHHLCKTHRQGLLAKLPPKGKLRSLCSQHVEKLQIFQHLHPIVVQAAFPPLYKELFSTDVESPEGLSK
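ROR gamma transcriptional activity was tracked as Gal4-UAS luciferase output in stably transfected Drosophila Schneider cells, with compound added 1 hr before 700 uM copper sulfate induction and a 20 hr ambient-temperature incubation.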
VP16 counter – Gal4-VP16 reporter inhibition counter-screen. Potency, µM (titrated, usually from 53.6 µM), without a hit: at the highest dose activity, negative = inhibition, hits mostly inhibitors. Drosophila S2 Gal4-VP16 UAS-luciferase, luminescence, 20 h. 310,000 compounds, 3.5% hits;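 also: Gal4-VP16 expression switched on by copper sulfate through the metallothionein promoter; potency is read from the fitted curve at half-maximal effect; % is scaled to controls: 0 for no effect and ±100 for the full control effect; nearly all actives have a fitted effect of over 50% in size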
MBNL1 CUG block – MBNL1-poly(CUG) RNA binding inhibition | Q9NR56 | TR-FRET MBNL1-His/biotin-(CUG)12 binding, 665/545 ratio | Potency, µM (doses to about 57.5 µM), without a hit: at the highest dose activity change, negative = inhibition, most hits filed as inhibitors | 280,000 compounds, 0.036% hits | AID 2675; active = well fitted inhibition curve with a large enough effect in the signal ratio, with a control signal flat, not every such curve was filed as active; inconclusive = small, poorly fitted or top-dose-only effect, or effect the other way, or a change in a side signal; inactive = no such curve, though single readings can be large or run the other way; the % refers to the signal ratio; also: potency is read from the fitted curve at half-maximal effect; % is scaled to controls: 0 for no effect and ±100 for the full control effect
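Compound titration spanned 92 nM–58 uM against the MBNL1-His/biotin-(CUG)12 complex. After 60 min at room temperature with 5 nM streptavidin-XL665 and 0.055 ng/ul terbium anti-His, ratiometric 665/545 nm emission (Ex 340 nm) normalized to controls.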
The depositor's hits bear a star; i = inactive; ? = inconclusive; · = no result shown; [ ] = another dose, or the depositor's remark. Unless noted, calls follow the shape of the dose curve; as a rule, active = well fitted curve in the direction sought with a large enough effect; inconclusive = small, poorly fitted or top-dose-only effect, or another doubt; inactive = no such curve, though single readings can be large; an effect the other way counts as inactive or inconclusive.

SMILES	CBFb RUNX1 block	CtBP-E1A inh	Six1-Eya2 blk	RORg inh	VP16 counter	MBNL1 CUG block
COc1cc(OC)c(C2=NOC(C(=O)N3CCCc4ccccc43)C2)cc1Cl (stereo unspecified)	-17%	12	2	5.6µM*	4.5µM*	-2%
COc1ccccc1CNc1ncncc1-c1ccc(N(C)C)cc1	·	·	·	22µM*	-22%	·
CCc1nnc(NC(=O)c2nc(S(=O)(=O)Cc3ccc(C)cc3)ncc2Cl)s1	·	-1	-20	16µM*	11µM*	10%
Cc1ccccc1SCC(=O)NCC1(N2CCCCC2)CCCCC1	·	5	-12	·	·	·
COc1cc(/C=N/NC(=O)c2ccc(F)cc2)ccc1OC(=O)c1ccco1	1%	-6	-4	13µM*	-4%	·
CCc1nc2c(OCc3c(C)noc3C)cccn2c1N(C)C(=O)C(C)C	·	12	0	·	·	·
O=C(Nc1cccc2ccccc12)c1ccc2sc([C@H]3C[C@H](O)[C@@H](CO)O3)nc2c1	·	-19	-18	·	·	·
O=C(c1ccc(C(F)(F)F)cc1)N1CCC(=O)N([C@H](COCc2ccc(C(F)(F)F)cc2)Cc2ccccc2)CC1	2%	-12	-9	?	-9%[40.7 µM]	·
CCOc1ccc(NS(=O)(=O)c2ccc3c(c2)n(C)c(=O)n3C)cc1	·	·	0	42%	-12%	-13%
Cc1cccc(NC(=O)CNC(=O)[C@H]2O[C@@H](n3ccc(N)nc3=O)[C@H](O)[C@@H]2O)c1C	·	4	8	·	·	·
CCOc1ccc2c(ccc(/C=C/c3cc(C)c4cccnc4c3O)[n+]2C)c1	·	-94*	-90*	·	·	·
Cc1ccc(C2=NN=C(NC(=O)CSc3nnc4c5ccccc5n(C)c4n3)SC2)cc1	?	?	-72*	20%	0%	34%
Cc1ccc([C@H]2C[C@@H](O)[C@H](n3cc(C4CC4)nn3)CN2C(=O)C2CCCCC2)cc1	·	-7	-2	·	·	·
CCCc1cc(=O)n2[nH]c(C)c(-c3ccccc3)c2n1	1%	1	0	7.1µM*	?	1%
Cc1ccccc1-c1nc(CN2CCC(C(=O)O)CC2)c(C)o1	1%	-9	10	-7%	3%	3%
CCN1C(=O)[C@H]2[C@H]3[C@H](O)[C@H](O)C/C(=N/OC/C=C(\C)CCC=C(C)C)[C@@H]3CC[C@@H]2C1=O	1%[13.1 µM]	·	·	1%[10 µM]	-10%[10 µM]	·
Cc1cccc(NC(=S)N2CCN(c3ccc(F)cc3)CC2)c1	-5%	3	-6	8.9µM*	?	-1%
S=C(Nc1ccc(Cl)cc1)N1CCN(Cc2ccccc2)CC1	2%	-10	-7	11µM*	-28%	0%
COC(=O)c1ccccc1OCCCOc1ccc(C=O)cc1OC	2%	0	-5	8.9µM*	10µM*	9%
Fc1ccc(Oc2nc(-c3ccccc3)nnc2C(F)(F)F)cc1	1%	0	0	24%	-16%	-16%
O=C(N/N=C/c1cccc(OC(=O)N2CCOCC2)c1)c1cccs1	3%	6	-10	?	13µM*	9%
O=C(NN=C(Cc1ccccc1)Cc1ccccc1)c1ccc(F)cc1	8%	·	4	?	?	-3%
Cc1ccc(NC(=S)Nc2cccc3ccccc23)cc1F	·	-9	-6	11µM*	7.9µM*	41%
CCOc1cc(C(=O)N(CC)CC(=O)Nc2ccc3c(c2)OCCO3)ccc1OC	·	-24	-4	·	·	·
O=C(Nc1nnc(-c2cccnc2)o1)c1cccc(Cl)c1	-22%	-17	-27	0.5µM*	0.71µM*	0%
SMILES	CBFb RUNX1 block	CtBP-E1A inh	Six1-Eya2 blk	RORg inh	VP16 counter	MBNL1 CUG block
CCn1cc(C2=NCCO2)c2ccccc21	-1%	2	0	20µM*	-17%	-16%
O=C(NC(=S)Nc1nc2ccccc2s1)c1ccco1	5%	3	3	0.89µM*	1.3µM*	74%
Cc1ccccc1Cn1c(C)nc2ccccc21	·	-3	1	?	3.5µM*	2%
COC(=O)c1ccc2c(=O)n(-c3ccccc3F)c(=S)[nH]c2c1	-2%	8	1	3.2µM*	5.6µM*	11%
Cc1ccc(/C=N/NC(=O)CNC(=O)c2cccs2)cc1	·	2	1	12%	-8%	12%
Fc1ccc(N2CCN(C3=Nc4cccc5cccc3c45)CC2)cc1	-30%	?	?	13µM*	-5%	?
S=c1nc[nH]c2c1[nH]c1ccccc12	8%	13	3	11µM*	0%[0.365 µM]	?
Cc1cc(NC(=O)CSc2nc3ccccc3c(=O)n2Cc2ccc(F)cc2)no1	6%	-1	1	?	-18%	1%
O=C(N/N=C/c1ccc(OCC(=O)N2CCOCC2)cc1)c1ccccc1Cl	1%	·	7	5%	7%	15%
O=C(NC(=S)Nc1cccc2cnccc12)c1ccccc1	-13%	0	22	10µM*	?	1%
Cc1cc(SCC#N)n2nc(C)c(-c3ccc(Cl)cc3)c2n1	0%	-5	1	16µM*	?	0%
CC1CCCC(C)N1NC(=O)c1ccc(Cl)c(S(N)(=O)=O)c1 (stereo unspecified)	-1%	0	1	-23%	-3%	-2%
CC1=NOC2(C1)N(C)c1ccccc1C2(C)C (stereo unspecified)	-11%	-2	2	1%	-9%	-2%
Cc1ccc(OCCC(=O)N2CCN(c3ccc(O)cc3)CC2)cc1	2%	-6	-3	-4%	3%	-14%
Cc1ccc(/C=N/n2c(-c3ccc(Cl)cc3)n[nH]c2=S)o1	0%	-21	1	6.3µM*	-30%	-1%
Cc1cc(C)c(NC(=O)CSc2nc(COc3ccccc3)nc3ccccc23)c(C)c1	-1%	5	5	?	16µM*	5%
CCN(C(=O)COC(=O)c1ccc(F)c(S(=O)(=O)N2CCOCC2)c1)C1CCS(=O)(=O)C1 (stereo unspecified)	·	5	-3	-4%	0%	-5%
CCC(=O)N/C(=N/c1nc(C)cc(C)n1)Nc1ccc(OC)cc1	0%	9	3	-11%	-5%	-15%
O=C(COC(=O)/C=C/c1ccccc1)NC1CCS(=O)(=O)C1 (stereo unspecified)	·	·	0	·	·	·
CC1CN(C(=S)Nc2ccc(SC(F)F)cc2)CC(C)O1 (stereo unspecified)	·	-1	-7	11µM*	-8%	-4%
O=C(CCN1C(=O)/C(=C/c2ccco2)SC1=S)Nc1ccc(O)cc1C(=O)O	·	0	-68*	-4%	-6%	?

Source: PubChem BioAssay (National Center for Advancing Translational Sciences (NCATS))
